Compound activity as filed in PubChem.
This is a sample that favours compounds with a hit; in the whole collection about 6.7% have one here.
Pf Dd2 inh: P. falciparum Dd2 growth inhibition. actives 2.3% (n = 94,000). activity change, % at 10 µM. AID 1159554. SYBR Green, 72 h; hits give low values; in the data active means activity change below about -80%; inconclusive means no clear call, values can overlap the other calls
C diff HTS: inhibitors of Clostridium difficile growth; AID 1259249; actives 0.25% (n = 86,000); growth activity, negative = inhibition, % at 16 µg/mL (by protocol); Clostridium difficile clinical isolate growth, OD600, 24 h; hits give low values;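 active means mean growth activity at or below -80% and every replicate also at or below -80%; inconclusive means mean at or below -80% but some replicate above -80%; inactive means mean growth activity above -80%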
T cruzi growth-1: T. cruzi proliferation inhibition; T. cruzi beta-gal in NIH3T3, GalScreen luminescence, 90 h; inhibition, % at 8.34 µM; actives 5.9% (n = 77,000); AID 624255;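 active means mean inhibition above about 93%, with at least 55% of replicates each passing it, limit read from the data, passing the limit was not always enough; inconclusive means only one of those two conditions holds; inactive means neither condition holds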
T cruzi growth-2: blocks T. cruzi growth in NIH3T3 host cells; shares compounds with T cruzi growth-1; T. cruzi beta-gal in NIH3T3, GalScreen luminescence, 90 h; inhibition, % at 8.35 µM; actives 72% (n = 5,600);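 active means mean replicate inhibition above about 95% and at least 55% of replicates individually reaching it, limit read from the data; inconclusive means only one of the two criteria is met; inactive means neither criterion is met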
T cruzi growth-3: inhibitors of T. cruzi proliferation | shares compounds with T cruzi growth-1 | T. cruzi beta-gal in NIH3T3, GalScreen luminescence, 90 h | inhibition, % at 2.09 µM | actives 21% (n = 5,600) | AID 651740;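 active means mean inhibition above about 95%, with at least 55% of replicates also reaching it, limit read from the data; inconclusive means meets just one of the two conditions; inactive means meets neither condition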
3T3 cytotox: cytotoxicity in mouse NIH/3T3 fibroblasts; cytotoxicity (signal decrease), % at 8.35 µM; NIH/3T3 viability, CellTiter-Glo ATP luminescence, 90 h; actives 14% (n = 5,600); shares compounds with T cruzi growth-1; AID 651742;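 active means mean signal decrease across replicates above about 35% based on untreated-well scatter, with enough replicates individually passing, limit read from the data; inconclusive means no rule stated though some were filed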
3T3 cytotox 2: cytotoxicity in mouse NIH/3T3 fibroblasts | shares compounds with T cruzi growth-1 | NIH/3T3 viability, CellTiter-Glo ATP luminescence, 90 h | inhibition, % at 24.9 µM | actives 56% (n = 5,600) | AID 651744;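 active means mean loss of cell viability signal at or above a set limit, and enough replicates individually reaching it; inconclusive means meets only the mean limit or only the replicate share; inactive means meets neither condition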
Each line names hits and unclear results; the compound was inactive in the other large screens (follow-up assays come after a bar, where shown).

C[C@H](CO)N1C[C@H](C)[C@H](CN(C)C(=O)Nc2ccccc2)Oc2c(NC(=O)c3nc4ccccc4s3)cccc2C1=O	none
C[C@@H]1CCCCO[C@@H](CN(C)C(=O)C2CCCCC2)[C@@H](C)CN([C@H](C)CO)C(=O)c2cc(N(C)C)ccc2O1	none (no result: Pf Dd2 inh)
C[C@H]1CN([C@@H](C)CO)C(=O)c2ccccc2-c2ccccc2CO[C@H]1CN(C)S(=O)(=O)c1ccc(F)cc1	none (no result: C diff HTS)
O=C([C@@H]1[C@@H](CO)[C@@H]2Cn3c(ccc(-c4ccccc4F)c3=O)[C@H]1N2C(=O)C1CCC1)N1CCOCC1	none
CN(C)c1ccc2c(c1)[C@@H]1C[C@@H](CC(=O)NCc3ccccc3)O[C@H](CO)[C@@H]1O2	none (no result: C diff HTS)
Cc1ccccc1-c1ccc([C@H]2[C@@H](CO)N3CCCCN(S(=O)(=O)c4cn(C)cn4)C[C@H]23)cc1	T cruzi growth-1 101.6 | T cruzi growth-2 inactive | T cruzi growth-3 inactive | 3T3 cytotox inactive | 3T3 cytotox 2 43.5
CN(C)c1ccc2c(c1)[C@H]1C[C@@H](CC(=O)NCc3ccc(Oc4ccccc4)cc3)O[C@@H](CO)[C@H]1O2	T cruzi growth-1 108 | T cruzi growth-2 inactive | T cruzi growth-3 inactive | 3T3 cytotox inactive | 3T3 cytotox 2 inactive
CN1C(=O)c2cc(NC(=O)Cc3ccccc3)ccc2OC[C@H]2O[C@@H](CC(=O)NCC3CC3)CC[C@H]21	none
COc1ccc(C#Cc2ccc([C@H]3[C@@H](CO)N4C(=O)CN(C(=O)c5cccnc5)C[C@@H]34)cc2)cc1	none (no result: T cruzi growth-1)
C[C@H](CO)N1C[C@H](C)[C@H](CN(C)CC2CC2)OCCCC[C@H](C)Oc2ccc(NC(=O)Nc3ccc(F)cc3)cc2C1=O	none (no result: C diff HTS)
CC(C)CC#Cc1ccc2c(c1)O[C@@H](CN(C)C(=O)c1ccccc1)[C@H](C)CN([C@H](C)CO)S2(=O)=O	none (no result: T cruzi growth-1)
COc1ccc(NC(=O)Nc2ccc3c(c2)C(=O)N([C@@H](C)CO)C[C@@H](C)[C@H](CN(C)S(=O)(=O)c2ccc(Cl)cc2)OCCCC[C@@H](C)O3)cc1	T cruzi growth-1 113 | T cruzi growth-2 107 | T cruzi growth-3 107 | 3T3 cytotox inactive | 3T3 cytotox 2 inactive
COc1ccc(S(=O)(=O)N(C)C[C@@H]2Oc3ccc(NC(=O)Nc4ccc(C(F)(F)F)cc4)cc3C(=O)N([C@H](C)CO)C[C@H]2C)cc1	none
O=C(Nc1ccccc1)N1CCCCN2[C@H](CO)[C@@H](c3ccc(Br)cc3)[C@H]2C1	none
C[C@H]1CN([C@@H](C)CO)S(=O)(=O)c2ccc(-c3ccccc3)cc2O[C@@H]1CN(C)Cc1ccccn1	none
CCCC#Cc1ccc2c(c1)O[C@@H](CN(C)Cc1ccncc1)[C@@H](C)CN([C@H](C)CO)S2(=O)=O	T cruzi growth-1 114 | T cruzi growth-2 105 | T cruzi growth-3 inactive | 3T3 cytotox inactive | 3T3 cytotox 2 inactive
O=C(c1cccc(F)c1)N1CCCCN2[C@H](CO)[C@@H](c3ccc(-c4ccccc4)cc3)[C@@H]2C1	T cruzi growth-1 106 | T cruzi growth-2 106 | T cruzi growth-3 inconclusive | 3T3 cytotox inactive | 3T3 cytotox 2 59
COCC(=O)Nc1ccc2c(c1)C(=O)N(C)C[C@H](OC)[C@@H](C)CN(C(=O)NC(C)C)[C@@H](C)CO2	none (no result: C diff HTS)
CO[C@@H]1CN(C)C(=O)c2cc(NS(=O)(=O)c3cccc(F)c3)ccc2OC[C@@H](C)N(Cc2cc(F)ccc2F)C[C@@H]1C	T cruzi growth-1 100 | T cruzi growth-2 115 | T cruzi growth-3 inactive | 3T3 cytotox inactive | 3T3 cytotox 2 93
C[C@H](CO)N1C[C@H](C)[C@H](CN(C)S(=O)(=O)c2ccccc2)Oc2c(NC(=O)c3nc4ccccc4s3)cccc2C1=O	none
C/C=C/c1ccc([C@H]2[C@@H](CO)N(CC3CCCC3)C23CN(C(=O)CC)C3)cc1	none (no result: T cruzi growth-1)
CCC(=O)N1C[C@H](C)[C@H](OC)CN(C)C(=O)c2cc(NC(=O)Nc3ccc(Cl)cc3)ccc2OC[C@@H]1C	none (no result: C diff HTS)
O=C(c1cnccn1)N1CC(=O)N2[C@H](CO)[C@H](c3ccc(C#CC4CCCC4)cc3)[C@@H]2C1	none (no result: T cruzi growth-1)
COc1ccccc1NC(=O)N[C@H]1CC[C@@H](CCNS(=O)(=O)c2ccc(Cl)cc2)O[C@@H]1CO	none
C[C@@H]1CN([C@@H](C)CO)C(=O)Cc2cc(NC(=O)Nc3cccc4ccccc34)ccc2O[C@H]1CN(C)Cc1ccc(C(=O)O)cc1	none (no result: T cruzi growth-1)
CC(C)CC#Cc1ccc2c(c1)O[C@H](CN(C)C(=O)Cc1ccncc1)[C@H](C)CN([C@@H](C)CO)S2(=O)=O	T cruzi growth-1 101 | T cruzi growth-2 101 | T cruzi growth-3 inactive | 3T3 cytotox inactive | 3T3 cytotox 2 inactive
O=C(C1CC1)N1CCCCN2[C@H](CO)[C@H](c3ccc(C#CC4(O)CCCC4)cc3)[C@@H]2C1	none
COCC#Cc1cnc2c(c1)C(=O)N([C@@H](C)CO)C[C@@H](C)[C@H](CN(C)C(=O)CN1CCOCC1)O2	none (no result: T cruzi growth-1)
C[C@@H]1CCCCO[C@@H](CN(C)Cc2ccc(Cl)c(Cl)c2)[C@H](C)CN([C@@H](C)CO)C(=O)c2cc(NS(=O)(=O)c3cccs3)ccc2O1	T cruzi growth-1 inconclusive | T cruzi growth-2 96 | T cruzi growth-3 108 | 3T3 cytotox 118 | 3T3 cytotox 2 103
Cc1ccccc1S(=O)(=O)N(C)C[C@H]1OCc2ccccc2-c2ccccc2C(=O)N([C@H](C)CO)C[C@@H]1C	T cruzi growth-1 inconclusive | T cruzi growth-2 95 | T cruzi growth-3 inactive | 3T3 cytotox inactive | 3T3 cytotox 2 inactive
C[C@H](CO)N1C[C@H](C)[C@@H](CN(C)C(=O)C2CCC2)Oc2cc(C#C[C@@H](C)O)ccc2S1(=O)=O	none
C[C@@H]1CCCCO[C@H](CN(C)C(=O)C2CCCCC2)[C@@H](C)CN([C@H](C)CO)C(=O)c2cc(NS(=O)(=O)c3ccc(Cl)cc3)ccc2O1	none
C/C=C/c1ccc([C@@H]2[C@H](C#N)N(c3nc(CC)cs3)[C@H]2CO)cc1	T cruzi growth-1 104.0 | T cruzi growth-2 105.1 | T cruzi growth-3 inactive | 3T3 cytotox inactive | 3T3 cytotox 2 27.4
C[C@H](CO)N1C[C@H](C)[C@@H](CN(C)C(=O)C2CCCCC2)OCCCC[C@H](C)Oc2ccc(NC(=O)CCC(F)(F)F)cc2C1=O	none
